Consider 35 compounds from PubChem BioAssay.

Tested on in one assay: not listed separately
The assay is described as follows: compounds binding Alexa647 anti-His antibody – biochemical, small-molecule microarray, 635 nm fluorescence, artefact control for SMM control protein annotation, primary screen (AID 1128).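 Further: score merges feature fluorescence with signal-to-noise for each printed compound spot.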 To be noted: higher = more signal.
For `O=C(NCc1ccccc1)[C@]1(Cc2ccccc2)N=C(c2ccc(OCCCO)cc2)O[C@@H]1c1ccccc1`, the composite z-score was determined as 2.31. The compound `C=C(C(=O)CC[C@H](OC(=O)c1cccnc1)c1ccc(OCCO)cc1)C(C)C` showed a composite z-score of 0.423. In turn, `O=C(O)[C@@]1(Cc2ccccc2)COC(c2ccc(OCCCO)cc2)=N1` came in with a composite z-score of -0.951.

`CCOC(=O)C1=CC[C@@H](c2cccc(Br)c2)N(S(=O)(=O)c2ccc(C)cc2)[C@H]1c1ccc([N+](=O)[O-])cc1` returned a composite z-score of 0.822. As to `CN(C)C(=O)[C@@]1(CCC(=O)OC(C)(C)C)COC(c2ccc(OCCCO)cc2)=N1`, the composite z-score is 0.282.

As to `O=C1O[C@H](c2ccccc2)[C@H](c2ccccc2)N2[C@H]1[C@@H](C(=O)N1CCN(c3ncccn3)CC1)[C@]1(C(=O)Nc3ccc(C#CCCO)cc31)[C@H]2c1ccc(OCCO)cc1`, the composite z-score stood at 2.06. Regarding `COC(=O)[C@@]1(Cc2ccccc2)[C@H]2c3cc(C(=O)N4CCCC4)n(CCO)c3C[C@H]2CN1C(=O)c1ccccc1`, the composite z-score worked out at 0.931.

The next assay has as its system Human papillomavirus type 1a E7 protein (residues 1-88). The assay is described as follows: HPV1a E7 small-molecule binders, primary screen, biochemical, small-molecule microarray, residues 1-88, 635 nm (AID 1129). The following applies: small-molecule microarray binding, fluorescence 635 nm; higher = more signal.
In the case of `CC(C)NC(=O)[C@@H]1c2ccccc2C(=O)N(Cc2cc(C(F)(F)F)cc(C(F)(F)F)c2)[C@H]1c1ccc(CO)cc1`, the composite z-score came out at 1.16. As to `O=C(CS)NCCCCCNC(=O)[C@@H]1C[C@@H]2C(=O)N3CCC[C@H]3C(=O)N2[C@@H]1c1ccc(O)cc1`, the composite z-score stood at 1.12. Consider `CCCCC=C[C@@H](NC(=O)CCc1ccccc1)c1ccccc1`, for which the composite z-score stood at 1.2. Consider `COCCOC(=O)N1C(=O)[C@@]2(c3cc(C#Cc4ccc(OC)cc4)ccc31)[C@H](C(=O)N1CCc3cc(OC)c(OC)cc3C1)[C@H]1C(=O)O[C@H](c3ccccc3)[C@H](c3ccccc3)N1[C@@H]2c1ccc(OCCO)cc1`, for which the composite z-score is 1.13. The same measure, in the same setting: the value for `OCc1ccc(-c2cc[n+](Cc3cccc(OC(F)(F)F)c3)cc2)cc1` was 1.07. On the same count and under the same terms, the value for `O=C(Nc1cc(Br)ccc1C(=O)NCc1cccc(O)c1)c1ccccc1` was 1.02; that for `COC(=O)c1ccc(OC)c(/C=C\CC(CCc2ccccc2)OC(C)=O)c1` (configuration not stated) was -0.133. `O=C1C[C@@](C(=O)O)(c2ccc([N+](=O)[O-])cc2)[C@@H](c2ccc(CO)cc2)N1CC12CC3CC(CC(C3)C1)C2` had a composite z-score of 1.19. The same measure, in the same setting: the value for `CO[C@H]1O[C@H](CO)[C@@H](OC(=O)Nc2cccc(F)c2)[C@H](OC(=O)Nc2ccc3c(c2)OCO3)[C@H]1OC(=O)Nc1ccc2c(c1)OCO2` was 1.26. On to `COc1ccc([Si](C)(C)[C@H]2[C@H](CCO)O[C@@]3(C(=O)N(Cc4cccc(N5CCOC5=O)c4)c4ccccc43)[C@@H]2C)cc1`, for which the composite z-score worked out at 1.13. The same measure, in the same setting: with `COC(=O)C(CC#Cc1ccc2c(c1)[C@]1(C(=O)N2)[C@H](c2ccccc2OCCO)N2[C@H](c3ccccc3)[C@H](c3ccccc3)OC(=O)[C@H]2[C@@H]1C(=O)Nc1nc2ccccc2s1)C(=O)OC` the figure was 1.21; with `CCOC(=O)C[C@H]1[C@H](OC(=O)Cc2ccc3c(c2)OCO3)[C@@H](NC(=O)c2ccccc2)c2cc(OCCCO)ccc2N1C(=O)c1ccc2ccccc2n1`, 0.445; with `Cc1ccc(S[C@]2(C(=O)NCc3ccccc3)CC(=O)N(C3Cc4ccccc4C3)[C@@H]2c2ccc(CO)cc2I)cc1`, -0.621. `CC(C)C(CO)N1C(=O)[C@@H]2[C@H]3C(=O)OCC=C[C@H]3OC23C=CCN(CCN2CCOCC2)C(=O)[C@@H]13` (some centres not stated) registered a composite z-score of -0.438.

Turning to `C=CCOC(=O)[C@@H]1[C@H]2C(=O)O[C@H](c3ccccc3)[C@H](c3ccccc3)N2[C@H](c2ccc(OCCOC(=O)[C@H]3C[C@H]4C(=O)N[C@@H](Cc5ccccc5)C(=O)N4[C@H]3c3cccc(OCCO)c3)cc2)[C@@]12C(=O)Nc1ccc(I)cc12`, the composite z-score came out at 1.2.

In turn, `CCOC(=O)C[C@H]1[C@H](OC(=O)c2ccccc2-c2ccccc2)[C@@H](NC(=O)c2ccccc2)c2cc(OCCCO)ccc2N1C(=O)Cc1ccc(OC)cc1` gave a composite z-score of -0.64. `NCCCCCCNC(=O)[C@H]1C[C@H]2C(=O)N3CCC[C@H]3C(=O)N2[C@H]1c1ccc(O)cc1` showed a composite z-score of 0.609. Regarding `COC(=O)[C@@]1(Cc2ccc(F)cc2)[C@H]2c3cc(C(=O)N4CCCC4)n(Cc4ccccc4)c3C[C@H]2CN1C(=O)c1ccccc1`, the composite z-score was 0.923. Turning to `COC(=O)[C@@]1(Cc2ccccc2)[C@H]2c3cc(C(=O)N(C)C)n(Cc4ccccn4)c3C[C@H]2CN1C(=O)c1ccccc1`, the composite z-score worked out at 0.827. `O=C1c2ccccc2[C@](Cc2ccccc2I)(C(=O)NCC(F)(F)F)[C@H](c2ccc(CO)cc2)N1Cc1ccccc1` had a composite z-score of 1.17.

In the case of `O=C1NC(=O)C2C1C=CC(C(O)c1ccc3c(c1)OCO3)N2Nc1ccc(Cl)cc1Cl` (configuration not stated), the composite z-score came out at 0.453. `COCCOC(=O)N1C(=O)[C@@]2(c3cc(C#CCCO)ccc31)[C@H](c1ccc(OCCO)cc1)N1[C@H](c3ccccc3)[C@H](c3ccccc3)OC(=O)[C@H]1[C@@H]2C(=O)N1CCc2cc(OC)c(OC)cc2C1`: the composite z-score was 1.19. In the case of `CC(C)c1ccc(NN2C(C(O)c3cccs3)C=CC3C(=O)N(c4ccccc4)C(=O)C32)cc1` (configuration not stated), the composite z-score amounted to 1.24. As for `C#CCNS(=O)(=O)N(C)C`, the composite z-score stood at 0.928. With `C=CC[C@]1(C(=O)N(C)C)N=C(c2ccc(OCCCO)cc2)O[C@H]1c1ccccc1`, the composite z-score is 1.23. Compound `C[C@@H]1ON(c2ccccc2)[C@H](c2ccccc2)[C@H]1C(=O)N1C(=O)OC[C@H]1Cc1ccccc1` gave a composite z-score of 0.569. `COc1ccc([Si](C)(C)[C@H]2[C@H](CC(=O)N3CCC[C@H]3CO)O[C@@]3(C(=O)N(Cc4ccc(N5C(=O)c6cccc7cccc5c67)cc4)c4ccccc43)[C@@H]2C)cc1` displayed a composite z-score of 1.17. The compound `COCC1=C([C@H](O)CCc2ccccc2)[C@H](CO)[C@@H]2C(=O)N(C)C(=O)[C@@H]2C1` showed a composite z-score of -0.204. The compound `O=C(NCc1ccccc1)[C@]1(Cc2ccccc2)N=C(c2ccc(OCCCO)cc2)O[C@@H]1c1ccccc1` displayed a composite z-score of 1.2. Take `C=C(C(=O)CC[C@H](OC(=O)c1cccnc1)c1ccc(OCCO)cc1)C(C)C`: the composite z-score is 0.54. `O=C(O)[C@@]1(Cc2ccccc2)COC(c2ccc(OCCCO)cc2)=N1` gave a composite z-score of -0.915. Compound `CCOC(=O)C1=CC[C@@H](c2cccc(Br)c2)N(S(=O)(=O)c2ccc(C)cc2)[C@H]1c1ccc([N+](=O)[O-])cc1` showed a composite z-score of 1.22.

`CN(C)C(=O)[C@@]1(CCC(=O)OC(C)(C)C)COC(c2ccc(OCCCO)cc2)=N1` gave a composite z-score of 1.11. The compound `O=C1O[C@H](c2ccccc2)[C@H](c2ccccc2)N2[C@H]1[C@@H](C(=O)N1CCN(c3ncccn3)CC1)[C@]1(C(=O)Nc3ccc(C#CCCO)cc31)[C@H]2c1ccc(OCCO)cc1` had a composite z-score of 1.2. In turn, `COC(=O)[C@@]1(Cc2ccccc2)[C@H]2c3cc(C(=O)N4CCCC4)n(CCO)c3C[C@H]2CN1C(=O)c1ccccc1` showed a composite z-score of 0.992.
